The list is not random: actives were taken first. Their share in the collection is about 3.6%.
WT yeast gro inh: growth inhibition of WT yeast, mitochondrial fusion screen; inhibition, % at 10 µM; AID 1362; hit rate 2.1% among 190,000; mitochondrial fusion phenotypic screen, WT strain; in the data active = inhibition above about 58%; tested in S. cerevisiae
hDAT+cocaine: human DAT dopamine uptake with cocaine, either direction | Q01959 | LLC-PK1 hDAT cells, [14C]-dopamine uptake with cocaine IC80; actives deviate in either direction | B-score at 10 µM | hit rate 1.3% among 110,000;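 active = Z score or B-score, a plate-position-corrected score, falls beyond the plate's 99.7% confidence bounds, in either direction; inactive = both scores lie inside the 99.7% bounds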;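 note: scored against the spread of the other compound wells on the same plate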
Target sequence (Q01959 whole entry, looked up): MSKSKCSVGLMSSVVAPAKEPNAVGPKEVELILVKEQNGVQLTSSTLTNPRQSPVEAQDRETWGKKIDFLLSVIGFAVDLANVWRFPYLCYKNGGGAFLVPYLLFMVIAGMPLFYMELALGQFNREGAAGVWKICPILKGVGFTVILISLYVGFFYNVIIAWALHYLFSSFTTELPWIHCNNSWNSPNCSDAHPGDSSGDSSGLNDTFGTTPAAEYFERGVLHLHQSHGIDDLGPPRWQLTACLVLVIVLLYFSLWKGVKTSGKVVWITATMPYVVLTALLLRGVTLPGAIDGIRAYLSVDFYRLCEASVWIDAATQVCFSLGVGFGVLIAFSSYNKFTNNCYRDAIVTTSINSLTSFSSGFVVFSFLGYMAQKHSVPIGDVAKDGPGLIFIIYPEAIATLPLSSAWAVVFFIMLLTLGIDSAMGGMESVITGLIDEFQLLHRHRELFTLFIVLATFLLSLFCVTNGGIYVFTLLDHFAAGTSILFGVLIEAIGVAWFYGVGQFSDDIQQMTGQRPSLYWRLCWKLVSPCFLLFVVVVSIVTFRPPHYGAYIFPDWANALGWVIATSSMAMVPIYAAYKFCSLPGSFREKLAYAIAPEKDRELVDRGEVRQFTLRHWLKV
HCT116 bCat-KO: beta-catenin-lacking colon tumor cell growth suppression; HCT116 beta-catenin knockout viability, CellTiter-Glo, 60 h; hits give low values; viability, % at 10 µM; hit rate 1.5% among 140,000;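 active = viability at or under a set limit, the compound median less 4 SD, cut at about 6% in these data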;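 note: 0% = Hyamine 1622 control at 20 µM and 100% = untreated cell control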
HCT116 PTEN-null: growth suppressors of cells with PTEN tumor suppressor deletion; HCT116 PTEN-null viability, CellTiter-Glo, 60 h; hits give low values; viability, % at 10 µM; hit rate 1.2% among 140,000;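 active = viability at or below a set limit, 4 SD under the median of all tested compounds, cut at about 3.7% in these data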;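 note: PTEN knockout HCT116 line with beta catenin targeted HCT116 as companion control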
The depositor's hits bear a star; · = not tested or not shown.

SMILES	WT yeast gro inh	hDAT+cocaine	HCT116 bCat-KO	HCT116 PTEN-null
CCOC(=O)c1cccc2c1-c1ccccc1/C2=N/O	73*	0.46	100	95
COc1cccc(N2CCN(Cc3ccsc3)CC2)c1	11	·	87	76
Cc1cc(C)c(OCC(=O)NCC2CCCO2)c(C)c1 (centres undefined)	-21	·	·	·
CC1CCN(c2nc(-c3cccnc3)nc3scc(-c4ccccc4)c23)CC1	60*	·	72	63
Cc1ccc(C(=O)c2oc3ccccc3c2NC(=O)c2cc(-c3ccccc3O)n[nH]2)cc1	25	·	35	43
CCCCC(CC)CNC(=O)C(=O)c1ccccc1NC(C)=O (centres undefined)	-12	·	86	85
Cc1nc2ccc(NC(=O)c3nn(CC(C)C)c(=O)c4ccccc34)cc2s1	64*	·	98	80
O=C(N/C(=C/c1cccs1)C(=O)N1CCOCC1)c1ccco1	-2	·	80	91
CCC(C(=O)OC)n1c(-c2ccccc2)nc2ccccc2c1=O (centres undefined)	60*	·	·	·
O=[N+]([O-])c1ccc(-c2nc(-c3cccs3)c(-c3cccs3)[nH]2)cc1	82*	-0.42	32	20
O=S(=O)(c1cc(-c2nnc(-c3ccc(Br)cc3)o2)ccc1Br)N1CCCCCC1	3	3.3*	42	55
C/C=C\C(=O)Nc1cccc(C2=NOC3(C2)C[C@H](C(N)=O)N(C(=O)Cc2ccc([N+](=O)[O-])cc2)C3)c1 (some centres undefined)	·	-0.0098	·	·
Cc1cc2cc(C(c3nnnn3Cc3ccco3)N3CCc4ccccc4C3)c(=O)[nH]c2cc1C (centres undefined)	9	3.9*	60	73
CCOc1ccccc1N1CCN(C(=O)Nc2ccc(Cl)c(Cl)c2)CC1	68*	·	97	78
Cc1c(NC(=O)c2cccc(-c3cc4ccccc4oc3=O)c2)cccc1-c1nc2ncccc2o1	5	·	39	27
COc1ccc(-n2nc(C(=O)Nc3nc4ccc(OC)cc4s3)c3ccccc3c2=O)c(OC)c1	18	·	12	2.6*
N/C(=N\OC(=O)COc1ccc2ccccc2c1Br)c1ccccn1	64*	·	·	·
COc1cccc(N(C(=O)c2cnccn2)C(C(=O)NC2CCCCC2)c2ccc(Cl)cc2)c1 (centres undefined)	7	·	92	94
Cc1cc(Nc2nc3ccccc3nc2Cl)n(-c2ccccc2)n1	-6	-0.31	21	15
CCOC(=O)C1CCCN(C(=O)COc2ccc(S(=O)(=O)N(CC)c3ccccc3)cc2)C1 (centres undefined)	-4	·	·	·
CCCn1nc([N+](=O)[O-])c(C(C#N)c2nc3ccccc3s2)c(Cl)c1=O (centres undefined)	78*	-1.8	34	42
Cc1ccc2nc(-c3ccccn3)c(Nc3ccccc3C)n2c1	76*	·	·	·
O=C(Nc1ccccc1)Nc1ccc(C(=O)N2CCCC2)cc1	62*	·	·	·
C[C@H]1CC[C@@]2(O[C@H](CCO)C[C@H](O)[C@H]2O)O1	·	-0.97	·	·
Cc1ccc(-n2[nH]c(C)c(C=Nc3ccc4[nH]c(=O)[nH]c4c3)c2=O)cc1	6	·	44	42
SMILES	WT yeast gro inh	hDAT+cocaine	HCT116 bCat-KO	HCT116 PTEN-null
Cc1ccc(NC(=O)c2sc(Cl)nc2C)c(C)c1	-7	·	100	103
CCOC(=O)Cn1c(=O)cc(C)c2cccc(C)c21	-5	·	·	·
CCOCCCNC(=O)C(c1ccc(Cl)cc1)N1CCC2(CC1)OCCO2 (centres undefined)	7	-8.5*	83	93
CCCN(CCC)CCNC(=O)C1CCN(Cc2nc(-c3ccc(Cl)cc3)oc2C)CC1	5	1.2	2.2*	2.2*
C[C@H]1CC[C@H]2C(=O)N3[C@H](c4cccc(N5CCCC5=O)c4)[C@@H](C)CC[C@H]3C(=O)N2[C@@H]1c1cccc(N2CCCC2=O)c1	-6	·	95	93
C(=C\c1ccccc1)/CN1CCN(C(c2ccccc2)c2ccccc2)CC1	70*	0.048	56	63
O=C(O)c1cc(-c2ccccc2)nn1CC1CC(c2cccc([N+](=O)[O-])c2)=NO1 (centres undefined)	·	0.0029	·	·
CC(Sc1nnc(Cc2ccc3c(c2)OCO3)o1)C(N)=O (centres undefined)	-7	·	·	·
Brc1ccc(COn2ccnc2)cc1	9	·	·	·
CN(C)/C=C1\C(=O)N(C)N=C1C(F)(F)F	-9	·	·	·
COc1cc2c3nnc(-c4ccc(F)cc4)c-3cn(Cc3ccc(F)cc3)c2cc1OC	4	-0.21	0.7*	0.8*
COc1cc(/C=C2\SC(=Nc3ccccc3)N(CCc3c[nH]c4ccccc34)C2=O)ccc1OC(C)C(=O)O (centres undefined)	7	·	87	82
CN(C1=C(N2CCCCC2)C(=O)c2ccccc2C1=O)c1ccccc1	76*	1.3	69	63
